Where a name gives a salt, the structure may show the parent alone. Values without a mark were called inactive.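 The calls were made as follows: active = normalised median growth AUC below 0.1 of DMSO control; inactive = AUC 0.1 or higher.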
What was measured:
Test in all cases: growth AUC normalised to DMSO control (median) (fraction of control); higher = less growth inhibition, active = hit call of the paper
Settings in all cases: 20 µM
P. vulgatus RND KO = tested on: P. vulgatus RND KO
Procedure, shortened: (§1)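 In 96-well plates of mGAM seeded at OD578 0.01, strains that had been passaged twice overnight without oxygen were exposed to approved-drug library compounds at 20 μM with 1% DMSO. Hourly OD578 readings were taken for 24 h in an anaerobic incubator. The trapezoidal-rule area under the curve, with curves truncated at entry into stationary phase, was expressed relative to same-plate vehicle wells as the median of three biological replicates.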

P. vulgatus WT = tested on: P. vulgatus WT
Procedure, shortened: as §1

[1] = tested on: S. enterica typhimurium WT
Procedure, shortened: as §1

[2] = tested on: S. enterica typhimurium tolC KO
Procedure, shortened: as §1
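Also: active when median AUC fell below 0.1.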

SMILES	growth AUC normalised to DMSO control (P. vulgatus RND KO)	growth AUC normalised to DMSO control (P. vulgatus WT)	growth AUC normalised to DMSO control [1]	growth AUC normalised to DMSO control [2]
CC(C)Cc1ccc(CC(=O)O)cc1 [Ibufenac]	1.06	1.06	1.01	0.981
O=C(O)c1ccccc1Nc1cc(Cl)ccc1C(=O)O [Lobenzarit disodium]	0.992	1.02	1.02	0.959
C#CCN[C@@H]1CCc2ccccc21 [Rasagiline]	0.989	0.96	1	0.982
COC(=O)C1=C(C)NC(C)=C(C(=O)OCCN2CCN(C(c3ccccc3)c3ccccc3)CC2)C1c1cccc([N+](=O)[O-])c1 (stereo unspecified) [Manidipine Dihydrochloride]	1.03	1.02	0.999	1.02
CCOC(=O)CC(=O)N1CCSC1COc1ccccc1OC (stereo unspecified) [Moguisteine]	0.965	0.965	1.01	0.986
CC[C@H](C)[C@H](NC(=O)[C@H](Cc1ccc(O)cc1)NC(=O)[C@@H](NC(=O)[C@H](CCCN=C(N)N)NC(=O)[C@@H](N)CC(=O)O)C(C)C)C(=O)N[C@@H](Cc1cnc[nH]1)C(=O)N1CCC[C@H]1C(=O)N[C@@H](Cc1ccccc1)C(=O)O [Angiotensin II (Human) Trifluoroacetic acid salt]	1.1	1.1	0.997	1.02
N[C@@H]1CCCCN(c2c(F)cc3c(=O)c(C(=O)O)cn(C4CC4)c3c2Cl)C1 [Besifloxacin hydrochloride]	0.0164 (active)	0.0175 (active)	0.00618 (active)	0.00833 (active)
CCCSc1nc(N[C@@H]2C[C@H]2c2ccc(F)c(F)c2)c2nnn([C@@H]3C[C@H](OCCO)[C@@H](O)[C@H]3O)c2n1 [Ticagrelor]	0.786	0.544	1.03	0.899
COc1ccnc(C[S+]([O-])c2nc3cc(OC(F)F)ccc3[nH]2)c1OC (stereo unspecified) [Pantoprazole sodium]	0.991	0.998	1.01	0.937
Cc1ccc2c(Cl)cc(Cl)c(O)c2n1 [Chlorquinaldol]	0.0174 (active)	0.014 (active)	0.982	0.371
Oc1c(Br)cc(Br)c2cccnc12 [Broxyquinoline]	0.294	0.0591 (active)	0.986	0.561
NC[C@H]1O[C@H](O[C@H]2[C@H](O)[C@@H](O[C@H]3O[C@H](CO)[C@@H](O)[C@H](N)[C@H]3O)[C@H](N)C[C@@H]2N)[C@H](N)[C@@H](O)[C@@H]1O [Kanamycin B]	1.1	1.14	0.947	1.02
CC(C)c1cc2c(cc1S(=O)(=O)O)[C@@]1(C)CCC[C@@](C)(C(=O)O)[C@@H]1CC2 [Ecabet sodium]	1.01	1.02	1.01	0.988
CCN[C@@H]1C[C@H](N)[C@@H](O[C@H]2OC(CN)=CC[C@H]2N)[C@H](O)[C@H]1O[C@H]1OC[C@](C)(O)[C@H](NC)[C@H]1O [Netilmicin sulfate]	1.02	1.04	0.996	0.932
Cc1ccc(C(=O)c2cc(O)c(O)c([N+](=O)[O-])c2)cc1 [Tolcapone]	0.474	0.0123 (active)	0.993	0.91
CCN(CC)CCOCCOC(=O)C(CC)(CC)c1ccccc1 [Oxeladin citrate]	1	0.98	0.995	0.973
CNCC[C@@H](Oc1cccc2ccccc12)c1cccs1 [(R)-Duloxetine hydrochloride]	1.02	0.993	0.999	0.929
O=C(Oc1ccccc1)c1ccccc1O [Phenyl salicylate]	1.03	1.06	1.01	0.975
CC(=O)Oc1ccc(C(=C2CCCCC2)c2ccc(OC(C)=O)cc2)cc1 [Cyclofenil]	0.903	0.904	0.997	0.972
Cc1onc(-c2ccccc2)c1-c1ccc(S(N)(=O)=O)cc1 [Valdecoxib]	0.981	0.993	1	0.983
O=C1CN2Cc3c(ccc(Cl)c3Cl)N=C2N1 [Anagrelide]	1.01	0.996	0.994	0.957
CN(CCOc1ccc(NS(C)(=O)=O)cc1)CCc1ccc(NS(C)(=O)=O)cc1 [Dofetilide]	0.985	0.992	0.999	1

SMILES	growth AUC normalised to DMSO control (P. vulgatus RND KO)	growth AUC normalised to DMSO control (P. vulgatus WT)	growth AUC normalised to DMSO control [1]	growth AUC normalised to DMSO control [2]
CN(CCCN1c2ccccc2CCc2ccccc21)CC(=O)c1ccc(Cl)cc1 [Lofepramine]	0.944	0.964	0.985	0.957
CCOCC(O)COc1ccc(NC(=O)CC[S+](C)C)cc1 (stereo unspecified) [Suplatast Tosylate]	0.998	1.01	1	1
CC(=O)Nc1ccccc1 [Acetanilide]	0.993	1	0.997	1.01
CC(C)[C@H]1CC[C@H](C(=O)N[C@H](Cc2ccccc2)C(=O)O)CC1 [Nateglinide]	0.977	0.999	0.994	0.968
Cc1ccc(=O)n(-c2ccccc2)c1 [Pirfenidone]	0.932	0.875	1	1
CCCCNC(=N)NC(=N)N [Buformin]	1.04	1.06	1.02	0.991
CS(=O)(=O)c1ccc([C@@H](O)[C@@H](CF)NC(=O)C(Cl)Cl)cc1 [Florfenicol]	0.0099 (active)	0.00788 (active)	0.00248 (active)	0.00279 (active)
COc1cc(N)cn[n+]1-c1ccccc1 [Amezinium metilsulfate]	1.01	1	1	1
CCOC(=O)C1=C[C@@H](OC(CC)CC)[C@H](NC(C)=O)[C@@H](N)C1 [Oseltamivir phosphate]	1.08	1.05	0.996	0.984
OC(CNCC(O)C1CCc2cc(F)ccc2O1)C1CCc2cc(F)ccc2O1 (stereo unspecified) [Nebivolol hydrochloride]	0.957	1.01	0.998	0.925
O=C(CCCl)NCc1ccccc1 [Beclamide]	0.972	0.966	1.01	0.974
Cc1ccc(Nc2c(F)cccc2Cl)c(CC(=O)O)c1 [Lumiracoxib]	0.985	1.01	1	1
CCC(C)(C)c1ccc(CC(C)CN2C[C@@H](C)O[C@@H](C)C2)cc1 (stereo partly specified) [Amorolfine hydrochloride]	1.01	1.03	1.01	0.963
N#Cc1ccc(Oc2ccc3c(c2)COB3O)cc1 [Crisaborole]	1	1.02	1.01	1.02
Cc1ccnc2c1NC(=O)c1cccnc1N2C1CC1 [Nevirapine]	0.995	1.01	1	1
CCc1oc2ccccc2c1C(=O)c1cc(I)c(O)c(I)c1 [Benziodarone]	0.647	0.606	0.999	0.815
CC(=O)[C@@]12O[C@](C)(c3ccccc3)O[C@@H]1C[C@H]1[C@@H]3CCC4=CC(=O)CC[C@]4(C)[C@H]3CC[C@@]12C [Algestone acetophenide]	0.955	0.983	1	0.993
N[C@@H](C(=O)N[C@@H]1C(=O)N2C(C(=O)O)=C(Cl)CC[C@H]12)c1ccccc1 [Loracarbef]	0.00871 (active)	0.00996 (active)	0.018 (active)	0.0264 (active)
N[C@H](Cc1ccccc1)C(=O)O [D-phenylalanine]	0.996	0.985	0.995	1
COc1ccc2cc1Oc1ccc(cc1)C[C@H]1c3c(cc4c(c3Oc3cc5c(cc3OC)CCN(C)[C@@H]5C2)OCO4)CCN1C [Cepharanthine]	0.999	0.973	1.02	0.998
CC(=O)Nc1ccc(CC(=O)O)cc1 [Actarit]	0.953	1.01	1	0.991
CCN(CC)C(=O)C1(c2ccccc2)CC1CN (stereo unspecified) [Milnacipran hydrochloride]	1.02	1.01	0.999	1
